AC50 and outcome data for 31 molecules are collected here from PubChem BioAssay (EPA / NIEHS).

Records with an inconclusive call do not appear. Calls of active or inactive are those of the source. How the source made its calls: active means hit-call score of the fitted dose curve at least 0.9, where 1 is the maximum; inconclusive means response in the unintended direction; inactive means score below 0.9.

Assay [1] addresses rat CYP3A2, Cyp3a2 (gene 266682) (UniProt P05183). As to the kind of experiment: NVS_ADME_rCYP3A2: NovaScreen (NVS) CYP450-related Enzyme Activity (ADME) Assay for rat CYP3A2 (AID 2283128). The method in brief: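 Fluorescence readout of extracted rat CYP3A2 activity 0.5 h post-dose, acetonitrile as negative control. Single-point testing in duplicate at 10 uM, followed by concentration series to a 20 uM maximum for actives.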

The target in assay [2] is human AMP-activated Protein Kinase, alpha 1 (AMPKa1), PRKAA1 (gene 5562) (UniProt Q13131). The assay can be described thus: NVS_ENZ_hAMPKa1: NovaScreen (NVS) Enzymatic Assay for human AMP-activated Protein Kinase, alpha 1 (AMPKa1) (AID 2283130). In outline: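 Compounds were screened in duplicate at 25 uM, and those reaching ~30% inhibition were titrated up to 50 uM. The enzyme was recombinant human AMPKα1, and kinase turnover was read by fluorescence/mobility shift 1 h post-dosing as loss of signal versus DMSO.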
human AMP-activated Protein Kinase, alpha 1 (AMPKa1), PRKAA1 (gene 5562), sequence (Q13131 whole entry, looked up): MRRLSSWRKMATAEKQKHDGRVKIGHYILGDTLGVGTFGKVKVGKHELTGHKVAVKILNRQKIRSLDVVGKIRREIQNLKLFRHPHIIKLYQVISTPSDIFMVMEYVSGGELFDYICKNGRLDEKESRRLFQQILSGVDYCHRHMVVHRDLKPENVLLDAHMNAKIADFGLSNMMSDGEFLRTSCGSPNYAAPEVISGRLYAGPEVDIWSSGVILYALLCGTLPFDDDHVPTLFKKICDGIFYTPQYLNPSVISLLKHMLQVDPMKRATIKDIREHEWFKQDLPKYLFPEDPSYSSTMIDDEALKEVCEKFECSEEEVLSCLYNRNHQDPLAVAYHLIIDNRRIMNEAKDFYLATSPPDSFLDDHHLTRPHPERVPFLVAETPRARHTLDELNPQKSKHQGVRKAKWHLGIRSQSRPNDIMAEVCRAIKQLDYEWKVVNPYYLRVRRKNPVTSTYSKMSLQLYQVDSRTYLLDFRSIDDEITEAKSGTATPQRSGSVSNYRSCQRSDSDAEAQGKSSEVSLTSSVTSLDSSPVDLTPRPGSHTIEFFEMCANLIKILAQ

The target of a further assay is Caspase-1 (Homo sapiens) (UniProt P29466). As to the kind of experiment: NVS_ENZ_hCASP1: NovaScreen (NVS) Enzymatic Assay for human Caspase 1 (CASP1) (AID 2283132). In outline: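 Compounds were first tested in duplicate at 25 uM, with follow-up concentration series up to 50 uM. The bacterially expressed enzyme was read by fluorescence at 1 h post-dosing. Signal loss versus DMSO baseline indicates reduced enzyme activity.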
Caspase-1 (Homo sapiens), sequence (P29466 whole entry, looked up): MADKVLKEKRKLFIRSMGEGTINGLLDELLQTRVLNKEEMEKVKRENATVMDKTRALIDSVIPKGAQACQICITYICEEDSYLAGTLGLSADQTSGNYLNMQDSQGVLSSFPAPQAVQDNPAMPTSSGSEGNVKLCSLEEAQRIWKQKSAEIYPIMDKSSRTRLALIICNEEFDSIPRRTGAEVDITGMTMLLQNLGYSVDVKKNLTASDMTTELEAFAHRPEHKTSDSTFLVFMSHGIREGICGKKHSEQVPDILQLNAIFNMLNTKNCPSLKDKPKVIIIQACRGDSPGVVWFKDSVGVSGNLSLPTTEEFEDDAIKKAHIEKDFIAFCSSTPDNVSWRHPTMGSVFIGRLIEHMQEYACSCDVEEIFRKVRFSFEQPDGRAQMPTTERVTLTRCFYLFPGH

The target in the next assay is Caspase-3 (Homo sapiens) (UniProt P42574). The assay can be described thus: NVS_ENZ_hCASP3: NovaScreen (NVS) Enzymatic Assay for human Caspase 3 (CASP3) (AID 2283139). In outline:
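Single-concentration screening at 25 uM in duplicate, with concentration-response follow-up to a 50 uM maximum for chemicals passing the threshold. Caspase-3 (human, E. coli-expressed) activity was read as substrate fluorescence after 1 h, with loss of signal relative to DMSO.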

Assay [3] addresses human Caspase 8 (CASP8), CASP8 (gene 841) (UniProt Q14790). The assay can be described thus: NVS_ENZ_hCASP8: NovaScreen (NVS) Enzymatic Assay for human Caspase 8 (CASP8) (AID 2283146). In outline:
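The primary screen tested compounds in duplicate at a single 25 uM concentration, with actives followed up in concentration series. Activity of recombinant (E. coli) protease was measured by fluorescence 1 h post-dose, as signal loss against DMSO.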

The target in assay [4] is human Dual Specificity Protein Phosphatase 3 (DUSP3), DUSP3 (gene 1845) (UniProt P51452). As to the kind of experiment: NVS_ENZ_hDUSP3: NovaScreen (NVS) Enzymatic Assay for human Dual Specificity Protein Phosphatase 3 (DUSP3) (AID 2283152). In outline: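 Cell-free fluorescence-intensity enzyme activity assay with recombinant protein and substrate; loss of signal fitted relative to DMSO baseline. Primary screen in duplicate at 25 uM, actives then run in concentration series; measured 0 h after dosing.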
human Dual Specificity Protein Phosphatase 3 (DUSP3), DUSP3 (gene 1845), sequence (P51452 whole entry, looked up): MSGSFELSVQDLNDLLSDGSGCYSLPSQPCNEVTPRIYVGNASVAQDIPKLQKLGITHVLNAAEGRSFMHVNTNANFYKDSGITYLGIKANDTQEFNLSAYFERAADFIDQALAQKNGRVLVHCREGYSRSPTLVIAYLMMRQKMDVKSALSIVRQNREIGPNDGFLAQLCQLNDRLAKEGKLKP

Assay [5] deals with human Acetylcholinesterase (AChE), ACHE (gene 43) (UniProt P22303). The assay can be described thus: NVS_ENZ_hAChE: NovaScreen (NVS) Enzymatic Assay for human Acetylcholinesterase (AChE) (AID 2283129). The method in brief:
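Actives from a duplicate single-point screen (25 uM) were followed up in concentration series. Enzyme activity read by absorbance (colorimetric) 0.33 hour after dosing, cell-free, normalized to DMSO, with loss of signal scored.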

In assay [6] the target is human Caspase 4 (CASP4), CASP4 (gene 837) (UniProt P49662). As to the kind of experiment: NVS_ENZ_hCASP4: NovaScreen (NVS) Enzymatic Assay for human Caspase 4 (CASP4) (AID 2283143). In outline: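 Compounds were first tested in duplicate at 25 uM, and hits were titrated singly to a 50 uM maximum. Recombinant protease from E. coli was read by fluorescence 2 h post-dose, and activity loss was fitted against the DMSO baseline.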
human Caspase 4 (CASP4), CASP4 (gene 837), sequence (P49662 whole entry, looked up): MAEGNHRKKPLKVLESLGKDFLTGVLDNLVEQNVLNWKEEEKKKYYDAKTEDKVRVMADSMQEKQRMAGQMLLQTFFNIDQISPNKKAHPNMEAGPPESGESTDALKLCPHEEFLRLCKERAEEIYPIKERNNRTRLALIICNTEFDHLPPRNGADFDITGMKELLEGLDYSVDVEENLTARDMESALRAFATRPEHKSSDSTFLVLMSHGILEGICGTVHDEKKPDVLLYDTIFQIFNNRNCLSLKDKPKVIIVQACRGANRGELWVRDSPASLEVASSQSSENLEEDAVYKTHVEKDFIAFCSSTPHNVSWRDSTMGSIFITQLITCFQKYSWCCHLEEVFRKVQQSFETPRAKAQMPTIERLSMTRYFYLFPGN

In assay [7] the target is human Casein Kinase 2- alpha 2 beta 2 (CK2a2b2), CSNK2A1 (gene 1457) (UniProt P68400). As to the kind of experiment: NVS_ENZ_hCK2a2b2: NovaScreen (NVS) Enzymatic Assay for human Casein Kinase 2- alpha 2 beta 2 (CK2a2b2) (AID 2283147). The method in brief:
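Compounds were first screened in duplicate at 25 uM, and those passing the threshold were re-tested in concentration series up to a 50 uM maximum. Kinase activity of recombinant human CK2 α2β2 was measured 1 h after dosing by fluorescent substrate/product mobility-shift separation.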

Assay [8] addresses human Casein Kinase 1-delta (CK1D), CSNK1D (gene 1453) (UniProt P48730). The assay can be described thus: NVS_ENZ_hCK1D: NovaScreen (NVS) Enzymatic Assay for human Casein Kinase 1-delta (CK1D) (AID 2283148). The method in brief: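 Recombinant human CK1-delta, cell-free; fluorescent substrate with electrophoretic mobility-shift separation of product, read 1 h after dosing. Single 25 uM duplicate screen, then concentration-response up to 50 uM; loss of signal vs DMSO.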

Assay [9] concerns the target human Caspase 5 (CASP5), CASP5 (gene 838) (UniProt P51878). As to the kind of experiment: NVS_ENZ_hCASP5: NovaScreen (NVS) Enzymatic Assay for human Caspase 5 (CASP5) (AID 2283137). In outline:
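Chemicals were first tested in duplicate at 25 uM against recombinant caspase 5 from E. coli. Activity was read by fluorescence intensity 2 hours after dosing. Those passing a preset inhibition threshold were retested in singleton concentration-response up to 50 uM.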

Assay [10] deals with human Beta-secretase (BACE), BACE1 (gene 23621) (UniProt P56817). The assay can be described thus: NVS_ENZ_hBACE: NovaScreen (NVS) Enzymatic Assay for human Beta-secretase (BACE) (AID 2283140).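 Further: hits are inhibitors that reduce fluorescent substrate signal versus DMSO.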 The method in brief: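 Fluorescence intensity read-out of protease activity defines this endpoint; signal loss relative to DMSO baseline marks inhibition. Recombinant enzyme from SF9 cells, cell-free format, 1 h exposure. Single-concentration duplicate screen (25 uM) precedes concentration-series follow-up.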
human Beta-secretase (BACE), BACE1 (gene 23621), sequence (P56817 whole entry, looked up): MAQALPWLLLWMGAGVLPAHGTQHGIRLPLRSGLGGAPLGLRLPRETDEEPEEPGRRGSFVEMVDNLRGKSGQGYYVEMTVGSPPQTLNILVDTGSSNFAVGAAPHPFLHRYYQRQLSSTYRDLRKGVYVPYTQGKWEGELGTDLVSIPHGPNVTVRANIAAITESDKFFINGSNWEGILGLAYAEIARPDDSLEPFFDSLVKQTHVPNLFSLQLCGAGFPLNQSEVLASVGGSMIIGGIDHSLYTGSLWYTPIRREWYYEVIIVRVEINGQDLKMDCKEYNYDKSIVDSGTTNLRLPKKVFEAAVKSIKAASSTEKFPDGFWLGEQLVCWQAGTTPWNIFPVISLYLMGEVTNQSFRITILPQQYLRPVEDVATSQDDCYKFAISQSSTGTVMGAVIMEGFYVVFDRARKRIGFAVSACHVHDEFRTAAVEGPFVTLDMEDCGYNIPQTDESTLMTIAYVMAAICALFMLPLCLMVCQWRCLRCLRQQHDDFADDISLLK

The target in assay [11] is human AKT serine/threonine Kinase 1 (AKT1), AKT1 (gene 207) (UniProt P31749). The assay can be described thus: NVS_ENZ_hAKT1: NovaScreen (NVS) Enzymatic Assay for human AKT serine/threonine Kinase 1 (AKT1) (AID 2283138). The method in brief: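 Compounds were first tested in duplicate at 25 uM, and those passing a threshold such as 30% inhibition were run in concentration-response to a maximum of 50 uM. Enzyme activity was measured after 1 h by fluorescence following substrate/product mobility-shift separation.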
human AKT serine/threonine Kinase 1 (AKT1), AKT1 (gene 207), sequence (P31749 whole entry, looked up): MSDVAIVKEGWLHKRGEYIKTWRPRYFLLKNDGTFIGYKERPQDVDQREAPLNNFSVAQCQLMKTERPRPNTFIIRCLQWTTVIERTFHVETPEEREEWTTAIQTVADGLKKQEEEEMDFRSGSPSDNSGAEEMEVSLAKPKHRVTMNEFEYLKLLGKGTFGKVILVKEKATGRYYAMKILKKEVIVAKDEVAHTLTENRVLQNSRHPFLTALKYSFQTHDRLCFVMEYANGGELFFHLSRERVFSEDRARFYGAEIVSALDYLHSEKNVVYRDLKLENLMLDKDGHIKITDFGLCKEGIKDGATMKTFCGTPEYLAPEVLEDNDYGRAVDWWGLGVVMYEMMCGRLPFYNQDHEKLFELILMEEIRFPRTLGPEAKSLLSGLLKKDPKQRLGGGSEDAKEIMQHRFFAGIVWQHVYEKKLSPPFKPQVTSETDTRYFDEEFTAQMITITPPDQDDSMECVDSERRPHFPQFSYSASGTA

human Acetylcholinesterase (AChE), ACHE (gene 43), sequence (P22303 whole entry, looked up): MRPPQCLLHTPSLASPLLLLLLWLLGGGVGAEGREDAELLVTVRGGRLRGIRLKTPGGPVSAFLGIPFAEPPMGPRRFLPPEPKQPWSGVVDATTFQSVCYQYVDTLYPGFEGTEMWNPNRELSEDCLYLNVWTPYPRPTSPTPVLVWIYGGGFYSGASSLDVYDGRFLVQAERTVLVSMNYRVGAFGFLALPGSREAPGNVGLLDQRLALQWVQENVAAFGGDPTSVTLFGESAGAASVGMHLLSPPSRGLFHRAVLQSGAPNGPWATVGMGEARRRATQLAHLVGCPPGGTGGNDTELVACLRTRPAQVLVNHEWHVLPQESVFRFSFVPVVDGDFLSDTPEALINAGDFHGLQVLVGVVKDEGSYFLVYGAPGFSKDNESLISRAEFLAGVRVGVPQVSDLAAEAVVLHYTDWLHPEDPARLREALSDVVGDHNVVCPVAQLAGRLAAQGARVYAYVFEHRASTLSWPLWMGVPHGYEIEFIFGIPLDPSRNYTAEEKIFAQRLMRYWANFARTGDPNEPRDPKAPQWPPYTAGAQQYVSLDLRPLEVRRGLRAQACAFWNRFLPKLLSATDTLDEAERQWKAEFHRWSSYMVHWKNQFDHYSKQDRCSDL
rat CYP3A2, Cyp3a2 (gene 266682), sequence (P05183 whole entry, looked up): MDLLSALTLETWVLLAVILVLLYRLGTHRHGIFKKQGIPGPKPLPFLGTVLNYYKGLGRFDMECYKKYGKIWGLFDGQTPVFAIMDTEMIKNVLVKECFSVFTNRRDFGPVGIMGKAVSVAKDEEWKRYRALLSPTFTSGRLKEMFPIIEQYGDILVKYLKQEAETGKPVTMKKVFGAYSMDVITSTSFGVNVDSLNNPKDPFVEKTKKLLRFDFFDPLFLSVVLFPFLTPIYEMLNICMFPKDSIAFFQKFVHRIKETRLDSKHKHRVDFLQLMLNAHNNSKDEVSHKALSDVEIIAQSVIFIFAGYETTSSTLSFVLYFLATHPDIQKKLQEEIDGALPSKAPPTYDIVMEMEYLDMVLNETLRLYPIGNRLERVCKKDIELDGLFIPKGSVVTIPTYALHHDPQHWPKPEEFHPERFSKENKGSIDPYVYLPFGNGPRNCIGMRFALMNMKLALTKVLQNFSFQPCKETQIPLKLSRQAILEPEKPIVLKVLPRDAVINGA
human Caspase 8 (CASP8), CASP8 (gene 841), sequence (Q14790 whole entry, looked up): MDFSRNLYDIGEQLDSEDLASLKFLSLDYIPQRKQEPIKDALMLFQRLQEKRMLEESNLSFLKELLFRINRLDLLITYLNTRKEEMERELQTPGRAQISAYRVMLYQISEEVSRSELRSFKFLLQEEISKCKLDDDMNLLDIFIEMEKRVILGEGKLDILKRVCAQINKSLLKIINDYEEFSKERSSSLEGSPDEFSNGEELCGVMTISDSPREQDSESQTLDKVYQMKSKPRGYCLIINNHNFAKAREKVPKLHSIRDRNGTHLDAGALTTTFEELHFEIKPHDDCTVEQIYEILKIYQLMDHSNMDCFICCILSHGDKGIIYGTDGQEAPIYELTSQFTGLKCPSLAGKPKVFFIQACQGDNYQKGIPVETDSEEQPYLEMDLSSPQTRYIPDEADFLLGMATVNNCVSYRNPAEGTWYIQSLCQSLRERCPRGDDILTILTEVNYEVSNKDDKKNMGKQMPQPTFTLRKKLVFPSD
human Casein Kinase 1-delta (CK1D), CSNK1D (gene 1453), sequence (P48730 whole entry, looked up): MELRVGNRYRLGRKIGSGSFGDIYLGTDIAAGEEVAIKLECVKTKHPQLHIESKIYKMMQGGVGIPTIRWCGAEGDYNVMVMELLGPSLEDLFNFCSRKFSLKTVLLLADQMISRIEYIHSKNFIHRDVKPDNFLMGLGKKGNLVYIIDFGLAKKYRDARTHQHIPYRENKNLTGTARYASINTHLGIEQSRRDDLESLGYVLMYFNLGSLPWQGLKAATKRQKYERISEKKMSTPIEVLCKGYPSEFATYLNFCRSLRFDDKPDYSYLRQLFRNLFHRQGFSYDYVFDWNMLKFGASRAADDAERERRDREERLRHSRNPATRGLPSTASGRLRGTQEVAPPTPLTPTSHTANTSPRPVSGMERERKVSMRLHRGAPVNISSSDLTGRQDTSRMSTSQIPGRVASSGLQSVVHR
Caspase-3 (Homo sapiens), sequence (P42574 whole entry, looked up): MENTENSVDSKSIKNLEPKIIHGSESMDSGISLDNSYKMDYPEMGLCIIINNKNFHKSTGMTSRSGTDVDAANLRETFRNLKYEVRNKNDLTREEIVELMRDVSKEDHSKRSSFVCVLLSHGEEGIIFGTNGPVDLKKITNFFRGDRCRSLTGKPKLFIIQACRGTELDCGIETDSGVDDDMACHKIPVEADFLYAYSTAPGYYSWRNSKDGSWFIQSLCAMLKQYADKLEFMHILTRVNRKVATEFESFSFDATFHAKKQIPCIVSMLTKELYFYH

A word on the AC50: it is the concentration at which the activity in the assay is half-maximal. For `CC1(C(=O)Nc2ccc(O)c(Cl)c2Cl)CCCCC1`, the AC50 in assay [1] was 3.42 µM (active).
For `Cc1cc(C2CC2)nc(Nc2ccccc2)n1`, the molecule was called inactive (in assay [2]; with Caspase-1 (Homo sapiens)).
For the molecule `COc1ccc(C(=CC(=O)N2CCOCC2)c2ccc(Cl)cc2)cc1OC`, the AC50 in assay [1] is 6.54 µM (active). The outcome (in the assay with Caspase-3 (Homo sapiens); in assay [3]) was inactive.
For `CCCOCC(=Nc1ccc(Cl)cc1C(F)(F)F)n1ccnc1`, the AC50 in assay [1] was 1.7 µM (active). Also, the molecule was classed as inactive in [4].
On to `CCOP(=S)(OCC)Oc1ccc([N+](=O)[O-])cc1`, for which the AC50 in assay [1] was 2.86 µM (active).
Still for that read-out and setting: as for `C[Si](Cn1cncn1)(c1ccc(F)cc1)c1ccc(F)cc1`, the figure is 1.07 µM (active).
For the molecule `CCOC(=O)CC(SP(=O)(OC)OC)C(=O)OCC` (configuration not stated), the call in assay [1] and in [5] was inactive.
For `CCc1cccc(C)c1N(C(=O)CCl)C(C)COC` (configuration not stated), in assay [1], the AC50 was 6.68 µM (active).
As for `CNC(=O)ON=C(SC)C(=O)N(C)C`, in assay [5], the concentration at half-maximal activity (AC50) is 12 µM (active).
On to `COP(=O)(OC)OC(Br)C(Cl)(Cl)Br` (configuration not stated), for which the AC50 in assay [5] was 3.67 µM (active).
Regarding `CNC(=O)Oc1cccc2c1OC(C)(C)O2`, the AC50 in [5] was 1.36 µM (active).
Consider `CCCSP(=O)(OCC)Oc1ccc(Br)cc1Cl` (configuration not stated), for which the AC50 is 7.4 µM (active) in [1] and 7.93 µM (active) in assay [5].
`CC(C1CC1)C(O)(Cn1cncn1)c1ccc(Cl)cc1` (configuration not stated): the AC50 in [1] was 0.771 µM (active).
Consider `CCOP(=S)(OCC)OC(Cl)C(Cl)(Cl)Cl` (configuration not stated), for which the AC50 in assay [5] was 8.21 µM (active).
For `COP(=O)(OC)SCn1c(=O)oc2cc(Cl)cnc21`, the results for the AC50 in assay [1] and in assay [5] were 6.18 µM (active) and 6.65 µM (active), respectively.
In the case of `CSC1=N[C@@](C)(c2ccccc2)C(=O)N1Nc1ccccc1`, in [1], the AC50 is 7.11 µM (active).
Still for that read-out and setting: under `FC(F)C(F)(F)OCC(Cn1cncn1)c1ccc(Cl)cc1Cl` (configuration not stated) stands 5.51 µM (active).
`CC(=NC#N)N(C)Cc1ccc(Cl)nc1`: in assay [5], the AC50 is 22.4 µM (active).
As for `CCC(=O)Nc1ccc(Cl)c(Cl)c1`, the call in [5] and in [6] was inactive. The results for the AC50 in assay [7] and in assay [8] were 1.66 µM (active) and 23.6 µM (active), respectively.
As for `CC[C@H](C)[C@H]1O[C@]2(C=C[C@@H]1C)C[C@@H]1C[C@@H](C/C=C(\C)[C@@H](O[C@H]3C[C@H](OC)[C@@H](O[C@H]4C[C@H](OC)[C@@H](NC)[C@H](C)O4)[C@H](C)O3)[C@@H](C)/C=C/C=C3\CO[C@@H]4[C@H](O)C(C)=C[C@@H](C(=O)O1)[C@]34O)O2`, the AC50 in assay [1] is 8.11 µM (active); in assay [2], 14.6 µM (active); in assay [10] it was 9.68 µM (active). Besides, the outcome (in assay [9]; in the assay with Caspase-3 (Homo sapiens); in assay [4]) was inactive.
As for `C#CCC1=C(C)C(OC(=O)C2C(C=C(C)C)C2(C)C)CC1=O` (configuration not stated), in assay [1], the AC50 was 3.03 µM (active). The result in [10] and in assay [4] was inactive.
Regarding `C=C(C)[C@H]1Cc2c(ccc3c2O[C@@H]2COc4cc(OC)c(OC)cc4[C@@H]2C3=O)O1`, the AC50 in assay [1] is 2.88 µM (active). For the same molecule, the molecule was called inactive in [4].
For `CNc1cnn(-c2cccc(C(F)(F)F)c2)c(=O)c1Cl`, the result in assay [1] was inactive.
Take `COc1cccc(C(=O)NN(C(=O)c2cc(C)cc(C)c2)C(C)(C)C)c1C`: in assay [1], the AC50 is 0.651 µM (active).
Take `CCOP(=S)(OCC)Oc1ccc2c(C)c(Cl)c(=O)oc2c1`: the AC50 in assay [1] is 0.83 µM (active).
With `CNC(=O)ON=C(C)SC`, in [5], the AC50 is 25 µM (active).
With `CCOP(=O)(SC(C)CC)N1CCSC1=O` (configuration not stated), the AC50 in assay [1] is 8.56 µM (active). Further, in [11], the outcome was inactive.
On to `CN(C)NC(=O)CCC(=O)O`, for which the call in assay [1] was inactive.
With `CCCCOC(=O)c1ccccc1C(=O)O`, the result in assay [11] and in assay [10] was inactive.
In the case of `Nc1nc(N)nc(NC2CC2)n1`, the result in assay [3] was inactive. Further, in assay [8], the AC50 is 16.3 µM (active).
In the case of `CCCCSP(=O)(SCCCC)SCCCC`, the outcome in assay [10] was inactive.
